# In publication PMC11062922 (Nature Chemical Biology, 2023):
# Where two headings read alike, the source gives them in different places.
# What was measured:
# Set-up in all cases: species or system human, MV4-11 + K-562 + COLO205 + SK-N-BE2 + OVCAR-8
# GSK3A = conditions: read-out: apparent Kd, n = 1
# ILK = conditions: read-out: apparent Kd; compound concentrations: 100 nM and 1000 nM (sheet 'Samples'), CATDS: 0.49132594031882498; n = 1
# MAPK10 = conditions: read-out: apparent Kd; compound concentrations: 100 nM and 1000 nM (sheet 'Samples'), CATDS: 0.50898583433438105; n = 1
# HCK = conditions: read-out: apparent Kd; compound concentrations: 100 nM and 1000 nM (sheet 'Samples'), CATDS: 0.18431163144464899; n = 1
# MAPK14 = conditions: read-out: apparent Kd; compound concentrations: 100 nM and 1000 nM (sheet 'Samples'), CATDS: 0.18472106160443499; n = 1
# MDN1 = conditions: read-out: apparent Kd, n = 1
# RET = conditions: read-out: apparent Kd; compound concentrations: 100 nM and 1000 nM (sheet 'Samples'), CATDS: 0.22274296302997099; n = 1
# YES1 = conditions: read-out: apparent Kd; compound concentrations: 100 nM and 1000 nM (sheet 'Samples'), CATDS: 0.26066512285863302; n = 1
# IARS = conditions: read-out: apparent Kd, compound concentrations: 100 nM and 1000 nM (sheet 'Samples'), n = 1
# RIOK2 = conditions: read-out: apparent Kd; compound concentrations: 100 nM and 1000 nM (sheet 'Samples'), CATDS: 0.52054883723006395; n = 1
# JAK2 = conditions: read-out: apparent Kd; compound concentrations: 100 nM and 1000 nM (sheet 'Samples'), CATDS: 1; n = 1
# HSP90B1 = conditions: read-out: apparent Kd; compound concentrations: 100 nM and 1000 nM (sheet 'Samples'), CATDS: 0.28143783483282298; n = 1
# PIK3C3 = conditions: read-out: apparent Kd; compound concentrations: 100 nM and 1000 nM (sheet 'Samples'), CATDS: 0.26990158235455203; n = 1
# PIK3CB = conditions: read-out: apparent Kd; compound concentrations: 100 nM and 1000 nM (sheet 'Samples'), CATDS: 0.57413084763850397; n = 1
# PRKCD = conditions: read-out: apparent Kd, n = 1
# GSK3B = conditions: read-out: apparent Kd, n = 1
# MERTK = conditions: read-out: apparent Kd; compound concentrations:100 nM and 1000 nM (sheet 'Samples'); n = 1
# MAPKAPK2 = conditions: read-out: apparent Kd; compound concentrations:100 nM and 1000 nM (sheet 'Samples'); n = 1
# MYLK3 = conditions: read-out: apparent Kd; compound concentrations:100 nM and 1000 nM (sheet 'Samples'); n = 1
# NQO2 = conditions: read-out: apparent Kd; compound concentrations:100 nM and 1000 nM (sheet 'Samples'); n = 1
# SMC4 = conditions: read-out: apparent Kd; compound concentrations:100 nM and 1000 nM (sheet 'Samples'); n = 1
# PRKCA = conditions: read-out: apparent Kd; compound concentrations: 100 nM and 1000 nM (sheet 'Samples'), CATDS: 0.195929094272485; n = 1
# PRKCB = conditions: read-out: apparent Kd; compound concentrations:100 nM and 1000 nM (sheet 'Samples'); n = 1
# PRKCQ = conditions: read-out: apparent Kd; compound concentrations:100 nM and 1000 nM (sheet 'Samples'); n = 1
# RPS6KA6 = conditions: read-out: apparent Kd; compound concentrations:100 nM and 1000 nM (sheet 'Samples'); n = 1
# RPS6KB1 = conditions: read-out: apparent Kd; compound concentrations:100 nM and 1000 nM (sheet 'Samples'); n = 1
# ICK = conditions: read-out: apparent Kd; compound concentrations: 100 nM and 1000 nM (sheet 'Samples'), CATDS: 0.23248137577465; n = 1
# [1] = compound concentrations:100 nM and 1000 nM (sheet 'Samples')
compound,measurement,setting,value
O=C(Nc1n[nH]c2nc(-c3ccco3)c(Br)cc12)C1CCN(Cc2ccccc2)C1.O=C(O)[C@H](O)[C@@H](O)C(=O)O (stereo not shown) [SB-742034-AC],potency estimated from few doses,GSK3A; [1],410 nM
Cn1cc(C2=C(c3cn(C)c4cc(Cl)ccc34)C(=O)NC2=O)c2ccccc21 [RO0317597-000],potency estimated from few doses,ILK,1590 nM
same,potency estimated from few doses,MAPK10,1480 nM
COc1cc(Nc2nccc(-c3c(-c4cccc(NC(=O)c5c(F)cccc5F)c4)nn4ccccc34)n2)cc(OC)c1OC [GSK323521A],potency estimated from few doses,HCK,1570 nM
same,potency estimated from few doses,MAPK14,1560 nM
same,potency estimated from few doses,"MDN1; compound concentrations: 100 nM and 1000 nM (sheet 'Samples'), CATDS: 0.171379045218121",1860 nM
same,potency estimated from few doses,RET,1070 nM
same,potency estimated from few doses,YES1,812 nM
CS(=O)(=O)CCNCc1ccc(-c2ccc3ncnc(Nc4ccc(OCc5ccccc5)c(C(F)(F)F)c4)c3c2)o1.Cl [GW574782A],potency estimated from few doses,IARS; CATDS: 0.48101189655770898,1950 nM
same,potency estimated from few doses,RIOK2,1670 nM
COC(=O)Nc1nc2ccc(S(=O)(=O)c3ccc(NC(=O)Nc4cc(C(F)(F)F)ccc4F)cc3)cc2[nH]1.Cl [GW680908A],potency estimated from few doses,JAK2,356 nM
O=c1cc(N2CCOCC2)nc2n(Cc3cccc(Cl)c3Cl)c3ccccc3n12 [GSK2299009A],potency estimated from few doses,HSP90B1,1040 nM
same,potency estimated from few doses,PIK3C3,1170 nM
same,potency estimated from few doses,PIK3CB,251 nM
O=C(Nc1n[nH]c2nc(-c3ccco3)ccc12)C1CC1 [SB-743899],potency estimated from few doses,"GSK3A; compound concentrations: 100 nM and 1000 nM (sheet 'Samples'), CATDS: 0.54830406508791196",1390 nM
same,potency estimated from few doses,"PRKCD; compound concentrations: 100 nM and 1000 nM (sheet 'Samples'), CATDS: 0.45951776162212499",1990 nM
O=C(Nc1n[nH]c2nc(-c3cccs3)c(Br)cc12)C1CCCC1 [SB-743341],potency estimated from few doses,GSK3A; [1],529 nM
same,potency estimated from few doses,GSK3B; [1],1070 nM
same,potency estimated from few doses,MERTK,1720 nM
Cc1ccc(-c2nc(Nc3ccncc3)c3ccccc3n2)s1 [GSK189015A],potency estimated from few doses,IARS; CATDS: 1,1440 nM
Cn1cc(C2=C(c3c4n(c5ccccc35)CCN(C(N)=S)C4)C(=O)NC2=O)c2ccccc21 [RO0319377-000],potency estimated from few doses,GSK3A; [1],427 nM
same,potency estimated from few doses,"GSK3B; compound concentrations: 100 nM and 1000 nM (sheet 'Samples'), CATDS: 0.32462654335000002",259 nM
same,potency estimated from few doses,MAPKAPK2,1830 nM
same,potency estimated from few doses,MDN1; [1],1470 nM
same,potency estimated from few doses,MYLK3,1640 nM
same,potency estimated from few doses,NQO2,1550 nM
same,potency estimated from few doses,SMC4,2130 nM
CN(C)CC1CCn2c(c(C3=C(c4cn(C)c5ccccc45)C(=O)NC3=O)c3ccccc32)C1 (stereo not shown) [RO0318830-000],potency estimated from few doses,GSK3A; [1],43.8 nM
same,potency estimated from few doses,GSK3B; [1],53.4 nM
same,potency estimated from few doses,PRKCA,30.2 nM
same,potency estimated from few doses,PRKCB,88.5 nM
same,potency estimated from few doses,PRKCD; [1],34.5 nM
same,potency estimated from few doses,PRKCQ,123 nM
same,potency estimated from few doses,RPS6KA6,56.8 nM
same,potency estimated from few doses,RPS6KB1,1600 nM
COc1cccc2c1c(C1=C(c3cn(C)c4ccccc34)C(=O)NC1=O)cn2C [RO0317494-000],potency estimated from few doses,"GSK3A; compound concentrations: 100 nM and 1000 nM (sheet 'Samples'), CATDS: 0.489076637072761",149 nM
same,potency estimated from few doses,"GSK3B; compound concentrations: 100 nM and 1000 nM (sheet 'Samples'), CATDS: 0.37680240996491099",241 nM
same,potency estimated from few doses,ICK,912 nM
Cn1cc(C2=C(c3cn(C)c4cc(C(=O)O)ccc34)C(=O)NC2=O)c2ccccc21 [RO0319318-000],potency estimated from few doses,"GSK3A; compound concentrations: 100 nM and 1000 nM (sheet 'Samples'), CATDS: 0.46645523537497902",612 nM
same,potency estimated from few doses,"GSK3B; compound concentrations: 100 nM and 1000 nM (sheet 'Samples'), CATDS: 0.53874330478413901",458 nM
